Values joined by “and” are separate entries in the source; they are usually repeats but may differ in a detail not shown here. Identical values can stand only once. Records with an inconclusive call do not appear. Active and inactive are the calls of the source. Unless noted, cut-off not given; nearly all actives show AC50 up to about 26 µM.
How the values were obtained:
[1] = growth inhibition of DIPG glioma cells, dose response, cell-based, SU-DIPG-XVII, MIPE5.0, CellTiter-Glo, qHTS (AID 1347060); details: SU-DIPG-XVII viability, CellTiter-Glo ATP luminescence;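 on AC50: cells exposed to compound for 48 hours before viability readout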
[2] = growth inhibition of DIPG glioma cells, dose response, cell-based, SU-DIPG-XIII, MIPE4.0, CellTiter-Glo, qHTS (AID 1347061; cut-off not given, nearly all actives have AC50 up to about 37 µM;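 further: cells exposed to compound for 48 hours before readout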); details: SU-DIPG-XIII viability, CellTiter-Glo ATP luminescence
[3] = growth inhibition of DIPG glioma cells, dose response, cell-based, JHH-DIPG-1, MIPE4.0, CellTiter-Glo, qHTS (AID 1347062; cut-off not given, nearly all actives have AC50 up to about 27 µM;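 on AC50: cells exposed to compound for two days before readout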); details: JHH-DIPG-1 viability, CellTiter-Glo ATP luminescence
[4] = growth inhibition of DIPG glioma cells, dose response, cell-based, SU-DIPG-IV, MIPE4.0, CellTiter-Glo, qHTS (AID 1347063; cut-off not given, nearly all actives have AC50 up to about 30 µM;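 further: compound exposure lasted 48 hours before the viability readout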); details: SU-DIPG-IV viability, CellTiter-Glo ATP luminescence
[5] = growth inhibition of DIPG glioma cells, dose response, cell-based, SU-DIPG-XIII, MIPE5.0, CellTiter-Glo, qHTS (AID 1347064; cut-off not given, nearly all actives have AC50 up to about 23 µM;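 on AC50: cells exposed to compound for 48 hours before the viability read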); details: SU-DIPG-XIII viability, CellTiter-Glo ATP luminescence
[6] = viability loss in pontine glioma line – cell-based, SU-DIPG-XXV, MIPE5.0, CellTiter-Glo, qHTS, dose response (AID 1347065); details: CellTiter-Glo ATP luminescence;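 further: cells exposed to compound for 48 hours before ATP readout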
[7] = SU-DIPG-VI glioma cell viability, MIPE4.0 library, CellTiter-Glo luminescence, qHTS (AID 1347066; cut-off not given, nearly all actives have AC50 up to about 30 µM;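 further: cells exposed to compound for 48 hours before readout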); details: CellTiter-Glo ATP luminescence
[8] = JHH-DIPG-1 glioma cell viability, MIPE5.0 library, CellTiter-Glo luminescence, qHTS (AID 1347067); details: JHH-DIPG-1 glioma viability, CellTiter-Glo ATP luminescence;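 further: cells exposed to compound for 48 hours before readout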
[9] = SU-DIPG-XXV glioma cell viability, MIPE5.0 library, qHTS (AID 1347068; cut-off not given, nearly all actives have IC50 up to about 30 µM;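 on IC50: cells exposed to compound for 48 hours before viability readout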)
[10] = sensitizers of A549 cells to miR-34 induction, primary screen, imaging, A549 dox-inducible miR-34, nuclei and caspase counts (AID 1347080;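 active means compounds whose cell count with miR-34 switched on is under 0.7 times the count with it off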); details: A549 miR-34 inducible, Hoechst nuclei count, 48 h
[11] = modifiers of HSF1 nuclear foci, imaging, Selleck Cancer Library (AID 1347162; in the data active means plate-normalised HSF1 focus index below about 0.46); details: human cells, at 10 µM; SSMD: measured here: HSF1 foci SSMD mean; cell count: measured here: cell number; plate-normalised HSF1 focus index: stronger effect = lower value
[12] = survival rescue of mitochondrial mutant cells in low glucose, primary screen, MELAS cybrids, Rieske KO mouse fibroblasts, CellTiter-Glo (AID 1508586;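 active means mean z-score across replicates of 1.96 or higher in either the MELAS or the Rieske mutant cell line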;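 further: z relative to plate mean and SD of compound and empty wells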)
[13] = viability rescue of complex I mutant cybrids, primary screen, cell-based, galactose medium, ATP luminescence (AID 1645843;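 active means z-score of at least 1.8 in each of two replicates, scored against plate mean and spread of sample wells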;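 further: positive z means more ATP and so rescue of galactose-driven cybrid death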); details: complex I mutant cybrid cells, 72 h, stronger effect = higher value
[14] = stronger effect = lower value, cell number ratio, induced over uninduced
[15] = measured here: relative caspase fold change +Dox/-Dox
[16] = measured here: total cells with miR-34 induction, stronger effect = lower value
[17] = measured here: total cells without miR-34 induction
[18] = MELAS cybrid survival, CellTiter-Glo 48 h, stronger effect = higher value
[19] = Rieske KO mouse fibroblast survival, CellTiter-Glo 72 h

Compound: CCn1cc(-c2ccnc3[nH]c(-c4cccc(CN(C)C)c4)cc23)c(-c2ccc(NC(=O)N(C)C)cc2)n1
- AC50 [1]: 0.59 µM (active)
- AC50 [2]: 13.2 µM (active)
- AC50 [3]: 16.6 µM (active)
- AC50 [4]: 0.209 µM (active)
- AC50 [5]: 8.33 µM (active)
- AC50 [6]: 0.525 µM (active)
- AC50 [7]: 20.9 µM (active)
- AC50 [8]: 11.8 µM (active)
- IC50 [9]: 7.42 µM (active)

Compound: COc1cc2nc(N3CCCN(C)CC3)nc(NC3CCN(Cc4ccccc4)CC3)c2cc1OC
- AC50 [1]: 10.5 µM (active)
- AC50 [2]: 26.4 µM (active)
- AC50 [3]: 7.43 µM (active)
- AC50 [4]: 10.5 µM (active)
- AC50 [5]: 13.2 µM (active)
- AC50 [6]: 10.5 µM (active)
- AC50 [7]: 9.35 µM (active)
- AC50 [8]: 13.2 µM (active)
- IC50 [9]: 11.8 µM (active)
- fold change [10, 14]: 0.884 (inactive) and 1.04 (inactive) and 1.01 (inactive)
- fold change [10, 15]: 1.51 and 1.3 and 0.404
- cell count [10, 16]: 672 and 5080 and 2320
- cell count [10, 17]: 760 and 4890 and 2300
- SSMD [11]: 1.64
- cell count [11]: 6820
- plate-normalised HSF1 focus index [11]: 1.1 (inactive)
- z-score [12, 18]: -0.436 (inactive)
- z-score [12, 19]: -1.67
- z-score [13]: -1.38 (inactive)

Compound: CC(=O)OC[C@@H]1O[C@@H](n2ccc(=O)[nH]c2=O)[C@H](OC(C)=O)[C@@H]1OC(C)=O
- outcome [1]: inactive
- outcome [2]: inactive
- outcome [3]: inactive
- outcome [4]: inactive
- outcome [5]: inactive
- outcome [6]: inactive
- outcome [7]: inactive
- outcome [8]: inactive
- outcome [9]: inactive

Compound: CCS(=O)(=O)c1cccc(-c2cc(C(=O)NC3CCN(C)CC3)c(C)c3[nH]c4ncc(C)cc4c23)c1
- AC50 [1]: 0.59 µM (active)
- AC50 [2]: 2.96 µM (active)
- AC50 [3]: 2.64 µM (active)
- AC50 [4]: 5.26 µM (active)
- AC50 [5]: 1.48 µM (active)
- AC50 [6]: 0.59 µM (active)
- AC50 [7]: 8.33 µM (active)
- AC50 [8]: 1.48 µM (active)
- IC50 [9]: 1.48 µM (active)
- fold change [10, 14]: 1.06 (inactive)
- fold change [10, 15]: 0.946
- cell count [10, 16]: 1160
- cell count [10, 17]: 1090
- z-score [12, 18]: 2.57 (active)
- z-score [12, 19]: -0.249

Compound: NC(=NCCCCCCN=C(N)N=C(N)Nc1ccc(Cl)cc1)N=C(N)Nc1ccc(Cl)cc1
- AC50 [1]: 9.34 µM (active)
- AC50 [2]: 4.18 µM (active)
- AC50 [3]: 14.8 µM (active)
- AC50 [4]: 18.7 µM (active)
- AC50 [5]: 8.33 µM (active)
- AC50 [6]: 9.34 µM (active)
- AC50 [7]: 13.2 µM (active)
- AC50 [8]: 11.8 µM (active)
- IC50 [9]: 14.8 µM (active)
- fold change [10, 14]: 0.848 (inactive)
- fold change [10, 15]: 0.439
- cell count [10, 16]: 1370
- cell count [10, 17]: 1620
- z-score [12, 18]: -0.252 (inactive)
- z-score [12, 19]: 0.00983

Compound: Cc1cccc(-c2[nH]ncc2-c2ccc3ncccc3n2)n1
- outcome [1]: inactive
- outcome [2]: inactive
- outcome [3]: inactive
- outcome [4]: inactive
- outcome [5]: inactive
- outcome [6]: inactive
- outcome [7]: inactive
- outcome [8]: inactive
- outcome [9]: inactive
- fold change [10, 14]: 0.969 (inactive) and 0.891 (inactive)
- fold change [10, 15]: 0.983 and 0.417
- cell count [10, 16]: 9850 and 8880
- cell count [10, 17]: 10200 and 9960
- z-score [12, 18]: -0.572 (inactive)
- z-score [12, 19]: 0.111
- z-score [13]: -0.39 (inactive)
